Test [1] in a line: Tanguay_ZF_120hpf_SOMI_legacy: (Legacy) Oregon State University Tanguay Lab 120 Hour Post-fertilization zebrafish Assay for Somite Malformation (AID 2283647). The method, boiled down: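 Read-out: presence or absence of somite malformation in 120 hpf larvae, gain-of-signal relative to DMSO baseline. Embryos lacked chorion (pronase, 4 hpf) and were exposed statically from 6 hpf at 28C; dead larvae not scored.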

The nature of test [2]: Tanguay_ZF_120hpf_PFIN_legacy: (Legacy) Oregon State University Tanguay Lab 120 Hour Post-fertilization zebrafish Assay for Pectoral Fin Malformation (AID 2283648).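 Also: each larva judged yes or no for fin defect by brightfield with dead larvae skipped.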 The method, boiled down: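 5D WT zebrafish; pronase dechorionation 4 hpf; 1 embryo/well at 6 hpf; static exposure to 120 hpf, 28C, sealed, foil-covered; final DMSO 0.64% v/v; 5 uM trimethyltin chloride positive control; fin defect scored yes/no.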

Test [3] can be described thus: Tanguay_ZF_120hpf_CFIN_legacy: (Legacy) Oregon State University Tanguay Lab 120 Hour Post-fertilization zebrafish Assay for Caudal Fin Malformation (AID 2283649). The gist of the method:
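Binary presence or absence of caudal fin malformation at 120 hpf, read by brightfield microscopy, with DMSO as baseline. Larvae came from 5D wild-type embryos exposed statically from 6 hpf at 28C after pronase dechorionation.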

Test [4] in a line: Tanguay_ZF_120hpf_PIG_legacy: (Legacy) Oregon State University Tanguay Lab 120 Hour Post-fertilization zebrafish Assay for Pigmentation Malformation (AID 2283650). The gist of the method:
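Pronase dechorionation at 4 hpf; embryos plated at 6 hpf, one per well; static exposure, sealed and foil-covered, 28C, to 120 hpf; pigmentation read by brightfield, binary; DMSO 0.64% baseline, 5uM trimethyltin chloride positive control.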

The nature of test [5]: Tanguay_ZF_120hpf_CIRC_legacy: (Legacy) Oregon State University Tanguay Lab 120 Hour Post-fertilization zebrafish Assay for Circulatory Malformation (AID 2283651). The method, boiled down:
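Using wild-type Tropical 5D zebrafish, we exposed dechorionated embryos from 6 to 120 hpf in embryo medium with 0.64% DMSO. Circulatory defects were scored as present or absent; 5uM trimethyltin chloride served as positive control.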

The nature of test [6]: Tanguay_ZF_120hpf_SWIM_legacy: (Legacy) Oregon State University Tanguay Lab 120 Hour Post-fertilization zebrafish Assay for Swim Bladder Malformation (AID 2283654).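 Also: swim bladder malformation in each larva scored yes or no under brightfield.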 The gist of the method:
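Embryos lacking chorions were exposed individually and statically to test chemical from 6 to 120 hpf at 28C, with 0.64% DMSO as vehicle. At 120 hpf, swim bladder malformation was recorded as present or absent by brightfield microscopy.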

A short description of test [7]: Tanguay_ZF_120hpf_TRUN_legacy: (Legacy) Oregon State University Tanguay Lab 120 Hour Post-fertilization zebrafish Assay for Truncated Body (AID 2283655). The method, boiled down:
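Truncated body is recorded as a binary endpoint at 120 hpf by brightfield imaging of wild-type 5D larvae. Exposure runs statically from 6 hpf at 28C with 0.64% DMSO; embryos dying earlier are not scored.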

The subject of test [8] is Thyroperoxidase (TPO), gene 54314. The test can be described thus: CCTE_Simmons_AUR_rTPO: CCTE's Amplex UltraRed Assay for Thyroperoxidase (TPO) Inhibition, Simmons Lab (AID 2283662).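 Also: potency for loss of signal meaning inhibition of peroxidase activity.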 The gist of the method: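 Rat thyroid microsomes (5 ug protein) were incubated with test compound (8 concentrations, 5 nM–87.5 uM final, 0.5% DMSO), 25 uM Amplex UltraRed and 300 uM H2O2 in 200 mM phosphate buffer for 30 min at 37C in the dark; fluorescence read at 544/590 nm.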

Test [9] can be described thus: CCTE_Simmons_CellTiterGLO_HEK293T: Viability Assessment in CCTE's Assays for Thyroperoxidase (TPO) Inhibition, Simmons Lab (AID 2283665).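 As to AC50: cells exposed to compound for 24 h before readout; actives reduce ATP signal below DMSO vehicle meaning cytotoxicity.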 The method, boiled down:
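Cytotoxicity counter-screen: human HEK293T cells in low-serum (1% FBS) medium receive test chemical, 5 nM to 87.5 uM final, for 24 h; ATP is quantified by luciferase luminescence.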
In general terms: In ATP-based viability assays light output follows the ATP content of the culture.

Test [10] can be described thus: Tanguay_ZF_120hpf_TR_legacy: (Legacy) Oregon State University Tanguay Lab 120 Hour Post-fertilization zebrafish Assay for Touch Response (AID 2283667). The method, boiled down:
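5D WT embryos; static exposure to 120 hpf, 28C, sealed/dark; DMSO 0.64% v/v final. TR scored present/absent; dead embryos excluded. Pos ctrl 5uM trimethyltin chloride.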

Test [11] is described as follows: STM_H9_OrnithineISnorm_perc: Stemina devTOX quickPredict H9 human embryonic stem cell (hESC)-based Assay for Ornithine (ORN) Metabolite Biomarker, Normalized (AID 2283712; active = hit-call score of the fitted dose curve at least 0.9, where 1 is the maximum; inactive = score below 0.9;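 also: ornithine released into spent medium during last day measured by mass spectrometry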). The method, boiled down: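 Cells: undifferentiated H9 hESC. Dosing: 72 h, media replaced every 24 h. Sample: final 24-h conditioned media, 40% acetonitrile. Read: UPLC-HRMS ornithine area vs 13C standard, % DMSO control.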

Test [12] can be described thus: STM_H9_CystineISnorm_perc: Stemina devTOX quickPredict H9 human embryonic stem cell (hESC)-based Assay for Cystine (CYSS) Metabolite Biomarker, Normalized (AID 2283713; active = hit-call score of the fitted dose curve at least 0.9, where 1 is the maximum; inactive = score below 0.9). The method, boiled down: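 Secreted cystine was measured by UPLC-HRMS in H9 hESC medium after 72h compound exposure with 24-hourly replenishment. Values are standard-normalized areas relative to 0.1% DMSO.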

Test [13] is described as follows: STM_H9_OrnCyssISnorm_ratio: Stemina devTOX quickPredict H9 human embryonic stem cell (hESC)-based Assay for Ornithine (ORN):Cystine (CYSS) Ratio (AID 2283714). The gist of the method: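 Steps: H9 hESCs in pluripotent state dosed 72h, medium plus compound renewed every 24h; conditioned medium from the final 24h deproteinized in 40% acetonitrile; ORN and CYSS quantified by UPLC-HRMS with C13 spike-ins; ratio relative to vehicle.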

Test [14] in a line: Tanguay_ZF_120hpf_NC_legacy: (Legacy) Oregon State University Tanguay Lab 120 Hour Post-fertilization zebrafish Assay for Notochord and Tail Malformation (AID 2283656). The method, boiled down: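 Dechorionated 5D zebrafish, 1/well from 6 hpf; static exposure to 120 hpf, 28C, sealed, dark; final DMSO 0.64% v/v. NC scored binary (present/absent); dead embryos not scored. Fit vs DMSO baseline, gain direction.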

Test [15] can be described thus: CCTE_Padilla_ZF_144hpf_TERATOSCORE: (Legacy) CCTE's 144 Hour Post-fertilization zebrafish Assay Teratoscore, Padilla Lab (AID 2283679; active = hit-call score of the fitted dose curve at least 0.9, where 1 is the maximum; inactive = score below 0.9;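 also: zebrafish embryos with chorions exposed by immersion from 6-8 hpf to 5 dpf with daily renewal; teratogenicity score from eye scoring of death hatching and malformations at 144 hpf; higher score means more developmental defects relative to DMSO baseline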). The gist of the method: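 Larvae scored by eye at 144 hpf for death, hatching and malformations after a day in clean Hanks'. Before that, daily-renewed exposure at 80 uM (0.4% DMSO, 26C) from roughly 6-8 hpf through 5 dpf, 4 embryos per chemical.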

Results filed as inconclusive are left out. Active and inactive are the calls of the source. The calls were made as follows, unless noted: active = hit-call score of the fitted dose curve at least 0.9, where 1 is the maximum; inconclusive = response in the unintended direction; inactive = score below 0.9.

Broadly, the AC50 is the concentration at which the activity in the assay is half-maximal.

In the case of `CO[C@H]1/C=C/O[C@@]2(C)Oc3c(C)c(O)c4c(O)c(c(/C=N/N5CCN(C)CC5)c(O)c4c3C2=O)NC(=O)/C(C)=C\C=C\[C@H](C)[C@H](O)[C@@H](C)[C@@H](O)[C@@H](C)[C@H](OC(C)=O)[C@@H]1C`, the result in [1], in [2], in [3], in [4], in test [5] and in test [6] was inactive. The compound was called inactive in test [7], in test [9], in [10] and in test [11]. Also, the concentration at half-maximal activity (AC50) in test [8] was 3.3 µM (active); in [12] it was 3.27 µM (active); in test [13] it was 4.04 µM (active).
For the compound `CCCCCCCCCC(=O)O`, the compound was classed as inactive in test [1], in test [2], in test [3], in [4], in [5] and in test [6]. Further, the compound was classed as inactive in test [7], in test [14] and in test [10].
Turning to `CN1C(=O)CC[C@H]1c1cccnc1`, the compound was classed as inactive in [1], in test [2], in test [3], in test [4], in test [5] and in [6]. In addition, the result in [7], in [14], in test [10], in test [11], in test [12] and in test [13] was inactive.
On to `CN(C)C(=O)C1(N2CCCCC2)CCN(CC[C@@]2(c3ccc(Cl)c(Cl)c3)CN(C(=O)c3ccccc3)CCO2)CC1`, for which the outcome in test [1], in [2], in test [3], in [5], in test [6] and in [7] was inactive. Moreover, the call in [14] and in [12] was inactive. The figures for the AC50 in test [11] and in test [13] were 8.19 µM (active) and 8.17 µM (active), respectively.
On to `O=C(O)c1ccccc1-n1cc(C(=O)O)c(=O)c2cc(Nc3c(F)cc(F)cc3Cl)c(Cl)cc21`, for which the outcome in [1], in test [2], in [3], in [5], in test [6] and in test [14] was inactive. Moreover, the outcome in test [10] was inactive.
Regarding `Clc1ccccc1C(c1ccccc1)(c1ccccc1)n1ccnc1`, the concentration at half-maximal activity (AC50) was 61.3 µM (active) in [1], 25 µM (active) in [10] and 1.53 µM (active) in test [15]. The result in test [2], in test [3], in test [5], in [6] and in test [14] was inactive.
On to `CCCCCCCCOc1ccc(C(=O)c2ccccc2)c(O)c1`, for which the compound was called inactive in [1], in test [2], in [3], in test [4], in test [6] and in test [7]. Moreover, the compound was called inactive in [14].
Regarding `CC1(C)NC(=O)N(c2ccc([N+](=O)[O-])c(C(F)(F)F)c2)C1=O`, the compound was classed as inactive in [1], in test [2], in test [3], in test [5], in test [6] and in [7]. Also, in test [14], the compound was classed as inactive. The concentration at half-maximal activity (AC50) in test [15] was 17.2 µM (active).
Take `OC12N=C(c3ccccc3)SC1Cc1cc(Cl)ccc12` (stereo not drawn): the AC50 is 117 µM (active) in test [1]; 48.1 µM (active) in test [3]; 48.2 µM (active) in test [7]; 13 µM (active) in test [8]; 29.7 µM (active) in test [9]; 14.9 µM (active) in test [10]. Besides, the compound was called inactive in test [2], in [5] and in test [6].

The values are drawn from PubChem BioAssay (EPA / NIEHS).
